# Reference: PubChem BioAssay (NCATS)
# Inconclusive results are not listed. Entries that show only a call come without a potency. The source made the active and inactive calls. Calls come from the whole dose curve; as a rule, active = well fitted inhibition curve with a large enough effect; inconclusive = small, poorly fitted or top-dose-only effect; inactive = no such curve, though single readings can be large or run the other way. Where a SMILES comes first, the peptide text is derived from it.
# System: Zika virus NS2B-NS3 protease (linked construct)
# Assay: Primary screen NINDS Rhodamine qHTS for Zika virus inhibitors (AID 1347160); note: nearly all actives have a fitted effect of over 55% in size
# Settings: purified NS2B-NS3 protease, Rhodamine110 substrate fluorescence; series mostly up to 33.1 µM
# Procedure, shortened: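 Purified NS2B-NS3 protease with the NS2B hydrophilic domain joined by a flexible linker (25 nM) in 10 mM Tris-HCl pH 8.0, 0.01% Tween 20, preincubated 15 min at RT with compound; Rhodamine110 peptide substrate 1.5 µM; fluorescence change over 15 min; 4-parameter Hill fit.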
# Potency is the fitted concentration of half-maximal effect.
row,SMILES,Potency
1,C/C=C(/C)C(=O)O[C@H]1C[C@]2(C)O[C@@H]2[C@@H](OC(C)=O)[C@@]2(C)CC[C@@](O)(C(C)C)[C@H]12,inactive
2,CCC(C)C(N)C(=O)NCCN1CCOCC1 (centres undefined),inactive
3,C=C1CC[C@@]2(OC1)O[C@H]1CC3[C@@H]4CC=C5C[C@@H](O)C[C@@H](O[C@@H]6OC[C@H](O)[C@H](O)[C@H]6O[C@@H]6O[C@@H](C)[C@H](O)[C@@H](O)[C@H]6O)[C@]5(C)C4CC[C@]3(C)[C@H]1[C@@H]2C (some centres undefined),inactive
4,CC1OC(O[C@@H]2[C@@H](O)[C@H](OC(=O)[C@]34CCC(C)(C)C[C@H]3C3=CCC5[C@@]6(C)CC[C@H](O[C@@H]7O[C@H](C(=O)O)[C@@H](O)[C@H](O[C@@H]8OC[C@@H](O)[C@H](O)[C@H]8O)[C@H]7O[C@@H]7O[C@H](CO)[C@H](O)[C@H](O)[C@H]7O)[C@@](C)(C=O)C6CC[C@@]5(C)[C@]3(C)C[C@H]4O)O[C@H](C)[C@@H]2OC2OC(C)C(OC3OCC(O)C(O)C3O)C(O)C2O)C(O)C(O)C1O (some centres undefined),inactive
5,C[C@@H]1C(=O)O[C@H](C)[C@H]1C[C@@H](O)[C@](C)(O)[C@H]1CC[C@@]2(O)C3=CC(=O)[C@@H]4C[C@@H](O)[C@@H](O)C[C@]4(C)C3CC[C@]12C (some centres undefined),inactive
6,COC(=O)C1C(c2ccc(O)cc2)C(C(=O)O)C1c1ccc(O)cc1 (centres undefined),inactive
7,COc1cc(C(CO)CO[C@@H]2O[C@H](CO)[C@@H](O)[C@H](O)[C@H]2O)ccc1O (some centres undefined),inactive
8,CCCC/C=C\CCCCCc1cc(=O)c2ccccc2n1C,inactive
9,COc1ccc(/C=C/C(=O)O[C@@H]2[C@@H](O[C@@H]3O[C@H](CO)[C@@H](O)[C@H](O)[C@H]3O)[C@@H](O)[C@H](O[C@H]3C4C=CO[C@@H](O[C@@H]5O[C@H](CO)[C@@H](O)[C@H](O)[C@H]5O)C4[C@@]4(CO)O[C@@H]34)O[C@H]2C)cc1 (some centres undefined),inactive
10,C/C=C1\[C@H](O[C@@H]2O[C@H](CO)[C@@H](O)[C@H](O)[C@H]2O)OC=C(C(=O)OCCc2ccc(O)cc2)[C@H]1CC(=O)OCCc1ccc(O)cc1,inactive
11,COc1cc(O)cc(C)c1C(=O)O[C@H]1[C@@H](O)[C@@H](n2ccc(=O)[nH]c2=O)O[C@@H]1CO,inactive
12,On1ncc(C2CCNCC2)c1-c1cccc(-c2ccccc2)c1,inactive
13,CC1(C)CC[C@]2(C(=O)O)CC[C@]3(C)C(=CCC4[C@@]5(C)C[C@@H](O)[C@H](O)[C@@](C)(CO)C5[C@H](O)C[C@]43C)[C@@H]2C1 (some centres undefined),inactive
14,C/C=C(\C)C(=O)OC1C(C)C2(O)C3C=C(C)C(=O)C3CC(CO)=CC2C2C(C)(C)C12OC(C)=O (centres undefined),inactive
15,CC(=O)N[C@H]1[C@H](O[C@H]2CC[C@]3(C)C4CC=C5[C@@H]6CC(C)(C)CC[C@]6(C(=O)O)[C@H](O)C[C@@]5(C)[C@]4(C)CC[C@H]3C2(C)C)O[C@H](CO)[C@@H](O)[C@@H]1O (some centres undefined),inactive
16,CC(=C\C(C)O)/C=C(\C)C(=O)CC1CC(CC(N)=O)CC(=O)O1 (centres undefined),inactive
17,COc1cc(/C=C/C(=O)O[C@H]2[C@H](O)[C@@H](CO)O[C@@]2(CO)O[C@H]2O[C@H](CO)[C@@H](O)[C@H](O)[C@H]2O)cc(OC)c1O,inactive
18,CCOc1nc2c(N)ncnc2n1CC,inactive
19,C[C@]1(O)CC[C@@H]2C(C(=O)O)=CO[C@@H](O[C@@H]3O[C@H](CO)[C@@H](O)[C@H](O)[C@H]3O)[C@@H]21,inactive
20,O=C(NC1CCN(CC(F)(F)F)CC1)c1ccc(-c2cccc(F)c2)nc1,inactive

row,SMILES,Potency
1,C/C=C(\C)C(=O)OC[C@H]1O[C@@H](O[C@H]2[C@@H](O[C@H]3O[C@H](CO)[C@@H](O)[C@H](O)[C@H]3O[C@@H]3O[C@H](CO)[C@@H](O)[C@H](O)[C@H]3O)O[C@H](COC(=O)/C(C)=C/C)[C@@H](O)[C@@H]2O)[C@H](O)[C@@H](O)[C@@H]1O,inactive
2,CC1(C)CC=C(C#Cc2ccccc2)c2cc(/C=C/c3ccc(C(=O)O)cc3)ccc21,15.8 µM (active)
3,CC1CCC2(NC1)OC1C(O)C3C4CCC5CC(O[C@@H]6O[C@H](CO)[C@@H](O)[C@H](O)[C@H]6O[C@@H]6O[C@@H](C)[C@H](O)[C@@H](O)[C@H]6O)CCC5(C)C4CCC3(C)C1C2C (some centres undefined),inactive
4,CCN(CCN(C)C)C(=O)CNCc1cc(C(N)=O)ccn1,inactive
5,COc1ccc(/C=C/C(N)=O)cc1OC,inactive
6,Oc1ccc2c(-c3c(-c4ccccn4)nn4c3CCC4)ccnc2c1,inactive
7,N#CN1CCC[C@@H](n2nc(-c3ccc(Oc4ccc(F)cc4F)cc3)c(C(N)=O)c2N)C1,inactive
8,Cc1c(F)cc(C(=O)NC2CC2)cc1-c1ccc(C(=O)NCC(C)(C)C)cn1,inactive
9,Cc1ccc(C)c(S(=O)(=O)n2cnc3ccccc32)c1,inactive
10,C=C(COC(=O)C(C)C)C1Oc2cc(C(C)=O)ccc2C1OC(=O)C(C)C (centres undefined),inactive
11,COc1ccc(/C=C/C(=O)O[C@@H]2[C@@H](O)[C@@H](O)[C@H](O[C@H]3[C@@H]4C=CO[C@@H](O[C@@H]5O[C@H](CO)[C@@H](O)[C@H](O)[C@H]5O)[C@@H]4[C@@]4(CO)O[C@@H]34)O[C@H]2C)cc1,inactive
12,CC(=O)NC(Cc1ccccc1)C(=O)NC(C(=O)O)C(C)C (stereo not drawn) (Ac-Phe-Val-OH; configuration not given here),inactive
13,CC(NC(=O)c1ccccc1N)C(=O)O (centres undefined),inactive
14,C/C=C(\C)C(=O)OC1CC2C(CC=C3CC(OC4CC(OC)C(OC5CC(OC)C(OC6CC(OC)C(OC7CC(OC)C(OC8CC(OC)C(OC9OC(CO)C(O)C(O)C9O)C(C)O8)C(C)O7)C(C)O6)C(C)O5)C(C)O4)CCC32C)C2(O)CCC(C(C)=O)C12C (centres undefined),inactive
15,CN1CCN(C(=O)c2cc3cc(Cl)ccc3[nH]2)CC1,inactive
16,N#Cc1ccc(C2CCCc3cncn32)cc1 (centres undefined),inactive
17,C=C(CO)C(=O)O[C@H]1C[C@@]23O[C@@H]2CC/C(=C/[C@H]2OC(=O)C(=C)[C@H]12)CO[C@H]3O,inactive
18,C/C=C(\C)C(=O)OCC1OC(OC2OC(CO)C(O)C(O)C2O)C(O)C(O)C1O (centres undefined),inactive
19,C=C1C[C@H](O)[C@@H](O)[C@@]2(C)C1[C@@H](O)[C@H]1OC(=O)C3[C@@H](C)[C@@H](O)[C@H](O)C2[C@]31C (some centres undefined),inactive
